The nature of assay [1]: small molecules captured by biotinylated probe aFSTL3 – biochemical, small-molecule microarray, fluorescence 635/667, stem cell growth factor project, primary screen (AID 1064).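 Further: measures binding of the biotinylated anti-FSTL3 antibody to printed compounds.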 As to conditions: higher = more signal.
A short description of assay [2]: binders from COS7 lysate, DM2A8 probe, primary screen, torsin A project, cell lysate, small-molecule microarray, fluorescence 635/667 (AID 1065). As to conditions: higher = more signal, COS7 lysate expressing mutant human TOR1A.
Assay [3] is described as follows: small molecules captured by biotinylated probe aFGF2 – biochemical, small-molecule microarray, fluorescence 635/667, stem cell growth factor project, primary screen (AID 1067).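 Further: measures binding of biotinylated aFGF2 protein to printed compounds on slides; z-score merges feature fluorescence and signal-to-noise across triplicate slides.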 As to conditions: higher = more signal.
A short description of assay [4]: small molecules captured by biotinylated probe aFGF10 – biochemical, small-molecule microarray, fluorescence 635/667, stem cell growth factor project, primary screen (AID 1071).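 Further: score merges 667 nm spot intensity and signal to noise from triplicate slides.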 As to conditions: higher = more signal.
The target of assay [5] is Neurogenic locus notch homolog protein 2 (Homo sapiens) (UniProt Q04721). The assay is described as follows: small molecules binding Notch2 protein – biochemical, small-molecule microarray, 635 nm fluorescence, stem cell growth factors, primary screen (AID 1073). As to conditions: higher = more signal.
Chain of Neurogenic locus notch homolog protein 2 (Homo sapiens) (Q04721 whole entry, looked up, canonical isoform): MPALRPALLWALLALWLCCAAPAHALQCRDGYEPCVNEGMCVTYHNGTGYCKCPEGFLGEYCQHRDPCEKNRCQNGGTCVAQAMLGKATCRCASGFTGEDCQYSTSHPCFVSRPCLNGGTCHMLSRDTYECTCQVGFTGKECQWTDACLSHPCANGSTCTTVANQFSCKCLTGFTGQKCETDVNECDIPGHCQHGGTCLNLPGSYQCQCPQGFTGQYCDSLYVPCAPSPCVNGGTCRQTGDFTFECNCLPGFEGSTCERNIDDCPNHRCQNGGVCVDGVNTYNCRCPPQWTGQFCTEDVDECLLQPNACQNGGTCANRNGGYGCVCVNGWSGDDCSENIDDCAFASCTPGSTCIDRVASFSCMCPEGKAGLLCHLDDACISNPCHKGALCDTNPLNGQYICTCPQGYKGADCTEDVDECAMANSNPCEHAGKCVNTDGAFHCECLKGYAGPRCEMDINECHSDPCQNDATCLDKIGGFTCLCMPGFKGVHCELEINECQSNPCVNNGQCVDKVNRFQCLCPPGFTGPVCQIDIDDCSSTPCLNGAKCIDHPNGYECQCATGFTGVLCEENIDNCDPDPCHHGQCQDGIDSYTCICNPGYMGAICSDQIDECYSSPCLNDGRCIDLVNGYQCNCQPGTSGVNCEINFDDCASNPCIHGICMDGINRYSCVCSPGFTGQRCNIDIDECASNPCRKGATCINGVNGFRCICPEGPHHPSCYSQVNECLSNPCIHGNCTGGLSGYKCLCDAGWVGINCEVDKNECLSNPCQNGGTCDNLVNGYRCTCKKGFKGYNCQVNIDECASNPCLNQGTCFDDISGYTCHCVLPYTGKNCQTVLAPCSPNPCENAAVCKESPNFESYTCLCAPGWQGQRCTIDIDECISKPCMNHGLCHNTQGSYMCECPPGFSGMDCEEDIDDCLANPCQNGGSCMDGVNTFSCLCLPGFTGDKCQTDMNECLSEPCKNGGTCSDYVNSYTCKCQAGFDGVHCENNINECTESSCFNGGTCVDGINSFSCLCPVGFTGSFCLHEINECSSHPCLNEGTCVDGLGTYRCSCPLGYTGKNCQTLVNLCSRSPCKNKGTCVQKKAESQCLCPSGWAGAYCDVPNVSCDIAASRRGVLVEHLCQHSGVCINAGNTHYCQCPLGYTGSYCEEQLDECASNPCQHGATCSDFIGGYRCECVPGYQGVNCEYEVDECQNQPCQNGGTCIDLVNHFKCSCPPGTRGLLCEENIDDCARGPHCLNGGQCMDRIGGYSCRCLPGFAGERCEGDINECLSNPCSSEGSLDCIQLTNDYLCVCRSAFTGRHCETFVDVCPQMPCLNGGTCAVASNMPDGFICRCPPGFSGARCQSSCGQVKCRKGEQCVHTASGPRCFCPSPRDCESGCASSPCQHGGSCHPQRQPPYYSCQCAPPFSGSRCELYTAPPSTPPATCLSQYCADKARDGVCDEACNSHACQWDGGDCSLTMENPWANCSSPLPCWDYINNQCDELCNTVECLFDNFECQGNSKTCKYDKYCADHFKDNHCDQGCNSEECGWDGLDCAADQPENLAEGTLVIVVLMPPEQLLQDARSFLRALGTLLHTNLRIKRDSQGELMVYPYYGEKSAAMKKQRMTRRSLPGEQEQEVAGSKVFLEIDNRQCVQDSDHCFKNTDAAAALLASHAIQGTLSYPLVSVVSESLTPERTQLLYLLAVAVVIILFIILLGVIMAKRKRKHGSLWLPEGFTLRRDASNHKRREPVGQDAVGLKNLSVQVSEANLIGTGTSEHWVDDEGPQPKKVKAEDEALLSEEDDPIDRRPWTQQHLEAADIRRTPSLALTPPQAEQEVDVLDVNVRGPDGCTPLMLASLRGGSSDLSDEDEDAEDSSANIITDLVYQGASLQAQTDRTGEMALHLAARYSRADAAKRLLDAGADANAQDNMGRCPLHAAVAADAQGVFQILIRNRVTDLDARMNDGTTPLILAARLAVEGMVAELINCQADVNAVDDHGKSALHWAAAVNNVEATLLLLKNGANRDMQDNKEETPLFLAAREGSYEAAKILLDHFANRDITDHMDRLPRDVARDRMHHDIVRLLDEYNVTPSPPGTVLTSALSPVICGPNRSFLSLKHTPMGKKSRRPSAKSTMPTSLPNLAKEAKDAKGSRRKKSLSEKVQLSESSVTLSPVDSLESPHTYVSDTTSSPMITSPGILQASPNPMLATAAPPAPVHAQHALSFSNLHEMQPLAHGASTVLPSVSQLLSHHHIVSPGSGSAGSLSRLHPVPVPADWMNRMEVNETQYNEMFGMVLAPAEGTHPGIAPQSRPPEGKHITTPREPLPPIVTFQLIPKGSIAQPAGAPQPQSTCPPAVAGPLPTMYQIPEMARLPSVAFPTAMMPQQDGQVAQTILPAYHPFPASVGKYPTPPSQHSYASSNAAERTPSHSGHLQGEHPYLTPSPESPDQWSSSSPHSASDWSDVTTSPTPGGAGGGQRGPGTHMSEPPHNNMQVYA
In assay [6] the target is Pro-neuregulin-1, membrane-bound isoform (Homo sapiens) (UniProt Q02297). Description: small molecules binding neuregulin-1 protein – biochemical, small-molecule microarray, fluorescence 635/667, psychiatric disease protein project, primary screen (AID 1075).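 Further: score combines 667 nm spot fluorescence with signal to noise.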 As to conditions: NRG1 binding, 635 nm fluorescence, higher = more signal.
Chain of Pro-neuregulin-1, membrane-bound isoform (Homo sapiens) (Q02297 whole entry, looked up, the tested form may be a part, canonical isoform): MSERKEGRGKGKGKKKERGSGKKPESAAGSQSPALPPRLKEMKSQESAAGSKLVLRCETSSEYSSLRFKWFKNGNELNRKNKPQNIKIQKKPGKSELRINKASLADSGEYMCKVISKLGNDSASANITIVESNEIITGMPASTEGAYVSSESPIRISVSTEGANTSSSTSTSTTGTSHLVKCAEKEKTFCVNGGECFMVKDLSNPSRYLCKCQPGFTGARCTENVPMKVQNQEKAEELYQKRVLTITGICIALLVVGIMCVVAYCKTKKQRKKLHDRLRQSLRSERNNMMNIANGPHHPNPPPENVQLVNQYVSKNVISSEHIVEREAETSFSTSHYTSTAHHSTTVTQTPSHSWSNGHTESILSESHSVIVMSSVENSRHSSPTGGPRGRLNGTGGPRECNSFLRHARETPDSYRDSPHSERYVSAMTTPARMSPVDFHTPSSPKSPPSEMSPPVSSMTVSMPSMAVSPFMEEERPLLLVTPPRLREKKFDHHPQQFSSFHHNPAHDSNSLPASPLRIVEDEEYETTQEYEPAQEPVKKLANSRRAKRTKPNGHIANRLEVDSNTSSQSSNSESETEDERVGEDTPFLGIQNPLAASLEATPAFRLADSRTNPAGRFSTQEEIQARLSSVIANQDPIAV
Assay [7] concerns Neuregulin-1 EGF-like domain. Description: small molecules binding NRG1 EGF domain – biochemical, small-molecule microarray, 635 nm fluorescence, primary screen (AID 1081).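 Further: binding of the protein to compounds printed on small-molecule microarray slides.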 As to conditions: higher = more signal.
The nature of assay [8]: FRG1 expression reporter modulators in myotubes – cell-based, C2C12 myotubes, firefly/Renilla luciferase, luminescence, FRG1 inhibition for FSHD, primary screen (AID 1084). The note with it: FRG1 promoter luciferase, higher = more signal, called active from +8 up or from −8 down.
Assay [9] can be described thus: small molecules captured by biotinylated probe aFST – biochemical, small-molecule microarray, fluorescence 635/667, stem cell growth factor project, primary screen (AID 1086).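 Further: score merges 667 nm fluorescence with signal-to-noise of each printed compound spot.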 As to conditions: higher = more signal.
A short description of assay [10]: binders of probe aHhip on microarray, primary screen, stem cell growth factor project, biochemical, small-molecule microarray, fluorescence 635/667 (AID 1087).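 Further: score merges spot fluorescence at 667nm with spot signal to noise ratio.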 The note with it: higher = more signal.

Activity calls are given as the source filed them.

As to `C#CCCCON=C1C[C@@H](O)[C@@H](O)[C@@H]2[C@@H]3C(=O)N(C4CCCCC4)C(=O)[C@@H]3CC[C@@H]12`, the composite z-score in assay [1] is 0.835; in assay [2] it was 0.0616; in assay [3], -0.115; in assay [4], -0.0372; in assay [5] it was 0.766; in assay [6], 0.846. The composite z-score in [7] was 0.565; in assay [9], -0.0386; in [10], 0.312. The z-score in assay [8] was 0.287 (inactive).

On to `COC(=O)[C@@H]1CC[C@H](C)[C@@H](c2ccc(C)cc2)N1C(=O)c1ccc(C=NOC[C@H]2O[C@H](c3ccccc3)C=C[C@@H]2Oc2ccc(OC)cc2)cc1`, for which the composite z-score is -0.462 in assay [1]; -0.24 in [2]; -0.154 in [3]; 0.217 in [4]; -0.0637 in [5]; 0.0379 in assay [6]. Besides, the figures for the composite z-score in assay [7], in assay [9] and in [10] were -0.631, 0.044 and -0.191, respectively. For the same compound, in [8], the z-score is 0.434 (inactive).

For the compound `CO[C@H]1COC(=O)[C@H](C)COC(=O)[C@H](C)NC(=O)CC=C[C@H]1C`, the composite z-score was -0.874 in assay [1]; 1.28 in assay [2]; -0.145 in assay [3]; 0.37 in assay [4]; 0.127 in assay [5]; -0.575 in [6]. Further, the composite z-score came out at 0.887 in assay [7], 0.0261 in [9] and 0.124 in assay [10]. Further, the z-score in assay [8] was -0.592 (inactive).

In the case of `CC[C@@H](c1ccccc1)n1c(=O)n2n(c1=O)[C@H]1[C@H](O)[C@@H]3O[C@@H]3C(=NOCc3ccccc3)[C@H]1CC2`, the composite z-score in assay [1] was 0.83; in assay [2], 0.374; in assay [3], -0.172; in [4] it was 0.0913; in assay [5], 0.57; in assay [6], 0.834. For the same compound, the results for the composite z-score in assay [7], in assay [9] and in assay [10] were 0.504, -0.0575 and -0.13, respectively. Besides, in assay [8], the z-score is 2.67 (inactive).

For `COc1ccc(COC(=O)NN=C2C[C@@H](O)[C@@H](O)[C@@H]3[C@@H]4C(=O)N(C(C)(C)C)C(=O)[C@@H]4CC[C@@H]23)cc1`, the composite z-score in assay [1] was -0.31; in [2], 1.1; in assay [3] it was -0.0243; in assay [4] it was 0.568; in assay [5], 1.14; in [6], 0.173. The composite z-score was 0.644 in assay [7], 0.413 in assay [9] and -0.204 in assay [10]. Besides, the z-score in assay [8] is 1.24 (inactive).

On to `CC(=O)OC[C@H]1O[C@H](CC=NO[C@H](C)c2cn([C@@H]3COC[C@H]3O)nn2)C=C[C@@H]1OC(C)=O`, for which the composite z-score is -0.239 in assay [1]; 0.0556 in assay [2]; -0.131 in [3]; 0.294 in [4]; 0.277 in assay [5]; -0.0528 in [6]. The composite z-score in assay [7] is 0.422; in assay [9], -0.149; in [10] it was -0.0673. In addition, in assay [8], the z-score was -0.956 (inactive).

For `COc1ccc(O[C@H]2C=C[C@@H](c3ccccc3)O[C@@H]2COC(=O)CCC(C)=NOC[C@@H](O)COCc2ccco2)cc1`, the composite z-score in assay [1] is 0.776; in assay [2], -1.81; in assay [3] it was -0.411; in assay [4], -1.98; in assay [5] it was -2.67; in assay [6] it was -1.28. For the same compound, the values for the composite z-score in assay [7], in assay [9] and in assay [10] were -0.649, -2.3 and -0.115, respectively. The z-score in assay [8] is 0.838 (inactive).

With `CCCC[C@H]1CN2[C@@H](CC[C@@H](C)[C@@H]2c2ccc(Br)cc2)C(=O)O1`, the composite z-score in assay [1] was -0.333; in assay [2], 0.389; in assay [3], -0.0894; in assay [4] it was -0.947; in assay [5] it was 0.564; in assay [6], 1.19. For the same compound, the composite z-score is 1.11 in [7], 0.253 in [9] and 0.0722 in assay [10]. In addition, in assay [8], the z-score is -0.374 (inactive).

Regarding `CCCCOC(OCCCC)C(O)CSc1ccc2ccccc2c1` (stereo not given), the composite z-score in [1] was -0.283; in assay [2], 0.61; in assay [3], -0.0599; in assay [4], 0.291; in [5], 0.525; in [6], -0.213. Moreover, the values for the composite z-score in assay [7], in [9] and in assay [10] were 0.461, 0.105 and 0.157, respectively. Besides, the z-score in assay [8] was -1.52 (inactive).

With `O=C1[C@H]2[C@H]3[C@H](O)[C@H](O)CC(=NOCc4ccccc4)[C@@H]3CC[C@H]2C(=O)N1c1cccc(Oc2ccccc2)c1`, the composite z-score is -0.556 in assay [1]; 0.101 in [2]; -0.0579 in assay [3]; 0.554 in assay [4]; 0.359 in assay [5]; 1.48 in [6]. The values for the composite z-score in assay [7], in assay [9] and in assay [10] were 0.988, 0.529 and 0.141, respectively. Also, the z-score in assay [8] is -0.441 (inactive).

As for `O=C1[C@H]2[C@H]3[C@H](O)[C@H](O)CC(=NOC[C@@H](O)COCc4ccco4)[C@@H]3CC[C@H]2C(=O)N1C1CCCCC1`, the composite z-score in assay [1] was -0.679; in [2], 2.04; in assay [3], -0.16; in assay [4], -0.357; in assay [5], 0.0224; in assay [6], -0.459. The composite z-score in [7] was 1.2; in assay [9], -0.045; in assay [10], 0.235. For the same compound, the z-score in assay [8] is 0.219 (inactive).

As to `CC(CCN1CCCCc2nc(C)c(C)cc21)=NO[C@H](C)c1cn([C@@H]2COC[C@H]2O)nn1`, the composite z-score is -0.565 in [1]; 2.25 in [2]; -0.126 in [3]; 0.517 in [4]; 1.11 in assay [5]; 0.172 in [6]. Also, the results for the composite z-score in assay [7], in assay [9] and in assay [10] were 1.18, 0.462 and -0.0772, respectively. Moreover, in assay [8], the z-score is 0.227 (inactive).

Regarding `COC(=O)[C@@H]1CC[C@H](C)[C@@H](c2ccc(Br)cc2)N1C(=O)C(F)(F)F`, the composite z-score in assay [1] is -0.23; in assay [2] it was -0.214; in assay [3] it was -0.108; in [4], -0.148; in assay [5], -0.232; in assay [6], -0.493. Besides, the composite z-score in [7] was -0.677; in [9] it was -0.249; in assay [10], -0.412. Also, in [8], the z-score is -0.589 (inactive).

`CCOC(=O)[C@H](CC(C)C)NC(=O)CCC1CC(OC(=O)NCc2ccc3c(c2)OCO3)CC2(CCCC(COC(=O)NCc3ccccc3)O2)O1` (stereo not given in full): the composite z-score in assay [1] is -0.542; in assay [2], 0.01; in [3], -0.0667; in [4] it was 0.536; in assay [5] it was 0.375; in [6] it was 0.929. The results for the composite z-score in assay [7], in [9] and in assay [10] were 1.12, 0.986 and -0.0994, respectively. In addition, in assay [8], the z-score is 1.61 (inactive).

As for `CO[C@@H]1C=CCC(=O)N[C@@H](C)C(=O)OC[C@@H](OC)[C@H](C)C=CCC(=O)OC[C@H]1C`, the composite z-score in assay [1] was -0.596; in [2], 2.23; in assay [3], -0.116; in [4] it was -0.631; in assay [5], -0.88; in [6], -0.503. Further, the composite z-score in assay [7] is 0.233; in [9], -0.045; in [10], 0.0373. Moreover, the z-score in assay [8] is -0.163 (inactive).

In the case of `O=C1[C@H]2[C@H]3[C@H](O)[C@H](O)CC(=NOC[C@@H](O)COCc4ccco4)[C@@H]3CC[C@H]2C(=O)N1Cc1ccc2c(c1)OCO2`, the composite z-score in assay [1] was -0.622; in [2], 2.39; in assay [3], -0.292; in assay [4] it was -0.738; in assay [5], -0.541; in assay [6] it was -0.285. Further, the composite z-score in assay [7] is 1.1; in assay [9], -0.0769; in assay [10], 0.2. Further, in assay [8], the z-score was -0.196 (inactive).

With `COC(=O)[C@H](C)NC(=O)CCC1CC(OC(=O)NCc2cccc3ccccc23)CC2(CCCC(COC(=O)NCc3cccc(C(F)(F)F)c3)O2)O1` (stereo not given in full), the composite z-score is -0.428 in assay [1]; 0.182 in assay [2]; -0.0316 in assay [3]; 0.762 in assay [4]; 1.17 in [5]; 1.09 in assay [6]. Moreover, the composite z-score in [7] was 1.01; in assay [9] it was 0.657; in [10] it was -0.271. The z-score in assay [8] was -0.374 (inactive).

(Values after PubChem BioAssay.)
